Assay outcomes: PubChem BioAssay, National Center for Advancing Translational Sciences (NCATS)
SMN2 splice enh – SMN2 splice variant enhancement; HEK293 SMN2-luciferase splicing reporter, luminescence, 30-36 h; Potency, µM (series often up to 46.1 µM), hits mostly activators; 210,000 compounds, 2.8% hits; AID 1458; also: nearly all actives have a fitted effect of over 55% in size
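HEK293 cells carry an SMN2 minigene-luciferase reporter in which exon 7 inclusion puts luciferase in frame. Cells were seeded at 2000 cells/well, attached for 10-12 hours, then exposed to compounds for 30-36 hours at 37C before ONE-Glo luminescence.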
ELG1 genotox – genotoxicity induction in ELG1-luciferase HEK293T cells. HEK293T ELG1-luciferase reporter, luminescence, 16 h. Potency, µM (highest dose often 46 µM), hits mostly activators. 330,000 compounds, 1.3% hits; also: nearly all actives have a fitted effect of over 60% in size
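Step 1: seed 2,000 HEK293T ELG1-luciferase cells per well. Step 2: add compound or DMSO, incubate 16 hr at 37 °C. Step 3: ONE-Glo, 30 min at room temperature, read luminescence.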
Rab9 prom act – activators of Rab9 promoter; Huh7 Rab9 promoter-luciferase reporter, luminescence, 24 h; Potency, µM (highest dose often 9.22 µM), most hits filed as activators; 320,000 compounds, 2.8% hits; also: nearly all actives have a fitted effect of over 60% in size
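Luciferase signal after 10 min detection reagent at ambient indicates Rab9 promoter upregulation; stably transfected Huh7 cells were treated 24 h with compound in DMSO at 37 °C, 5% CO2.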
NPC1 promoter act – activates the NPC1 promoter; Huh7 NPC1 promoter luciferase reporter, 24 h; Potency, µM (titrated, usually from 9.22 µM), actives largely listed as activators; 320,000 compounds, 2.4% hits; AID 485313; also: nearly all actives have a fitted effect of over 60% in size
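Luciferase expression driven by the NPC1 promoter was measured in stably transfected Huh7 cells after a 24 h compound incubation, using a luciferase reagent and a luminescence read.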
FLuc modulator – firefly luciferase modulation, counter-screen for miR-21 project | P08659 | purified FLuc, Km substrates, luminescence inhibition | Potency, µM (top dose mostly 57.5 µM), actives largely listed as inhibitors | 360,000 compounds, 6.9% hits; also: nearly all actives have a fitted effect of over 55% in size
Target sequence (P08659 whole entry, looked up): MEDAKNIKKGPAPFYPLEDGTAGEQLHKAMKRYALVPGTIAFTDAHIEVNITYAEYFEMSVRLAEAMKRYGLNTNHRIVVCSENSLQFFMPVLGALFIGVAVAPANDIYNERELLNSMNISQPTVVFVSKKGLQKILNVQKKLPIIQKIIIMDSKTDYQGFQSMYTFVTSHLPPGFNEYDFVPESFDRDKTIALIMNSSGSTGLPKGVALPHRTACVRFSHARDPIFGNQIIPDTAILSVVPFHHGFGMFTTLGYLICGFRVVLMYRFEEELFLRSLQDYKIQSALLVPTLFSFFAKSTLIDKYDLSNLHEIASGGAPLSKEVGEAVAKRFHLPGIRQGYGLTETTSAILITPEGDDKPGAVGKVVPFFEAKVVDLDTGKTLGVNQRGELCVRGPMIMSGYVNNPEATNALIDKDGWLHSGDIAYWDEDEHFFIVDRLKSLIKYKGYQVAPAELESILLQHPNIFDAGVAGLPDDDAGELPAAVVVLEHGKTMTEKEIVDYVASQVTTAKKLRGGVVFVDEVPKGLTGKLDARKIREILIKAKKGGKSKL
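Purified P. pyralis luciferase (10nM final) with 10uM D-luciferin and 10uM ATP (Km levels) in 50mM Tris acetate pH 7.5, 10mM Mg acetate, 0.01% Tween-20, 0.05% BSA; qHTS 6-point titration, ~60 µM downward; luminescence read.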
ELG1 repair inh – ELG1-dependent DNA repair inhibition | HEK293T ELG1-luciferase reporter, luminescence, 16 h; DNA damage induced by 5-fluorouridine | Potency, µM (series often up to 46.1 µM), usual class: inhibitors | 330,000 compounds, 2.3% hits; also: nearly all actives have a fitted effect of over 55% in size
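DMSO vehicle served as the neutral condition. Each well held 2,000 cells given 5-fluorouridine plus compound; after 16 hr at 37 °C/5% CO2, ONE-Glo was added and luciferase measured 30 min later.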
Hits are given with their value; i = inactive; ? = inconclusive; nt = no result given; [ ] = dose if it differs, or a comment. Hits are enriched below; roughly 9.2% of the tested compounds scored in any of these assays. Calls follow the shape of the dose curve; as a rule, active = well fitted curve in the direction sought with a large enough effect; inconclusive = small, poorly fitted or top-dose-only effect, or another doubt; inactive = no such curve, though single readings can be large; an effect the other way counts as inactive or inconclusive.

SMILES	SMN2 splice enh	ELG1 genotox	Rab9 prom act	NPC1 promoter act	FLuc modulator	ELG1 repair inh
Cc1cc2c3c([nH]c2cc1S(=O)(=O)N1CCC2(CC1)OCCO2)CC(C)(C)CC3=O	nt	i[9.26 µM]	i	i	i	20.6µM
CCN(CC(=O)Nc1ccc2c(c1)OCCO2)CC(=O)Nc1ccc(C)c(S(=O)(=O)N(C)C)c1	nt	i	nt	nt	nt	?
COC(=O)CC1C(=O)NCCN1Cc1cn(-c2ccc(C)cc2)nc1-c1cccc(C)c1 (centres undefined)	nt	i	i	i	17µM	i
COc1ccccc1Cc1nc2ccccc2nc1SCC(=O)NCc1ccc(F)cc1	nt	nt	nt	nt	i	nt
CC1=C(C(=O)Nc2cccnc2)C(c2cccc(Br)c2)n2nc(SCc3ccccc3)nc2N1 (centres undefined)	i	nt	nt	nt	i	nt
Nc1nc2c(s1)CC(c1ccccc1)CC2 (centres undefined)	i	i	i	i	24µM	i
O=C(Cn1cnc2ccccc2c1=O)NCc1ccc2c(c1)OCO2	i	i	i	i	i	i
CC(=O)c1c(C)oc2c1cc(NS(=O)(=O)c1ccc(Cl)c(C)c1)c1ccccc12	i	nt	nt	nt	?	nt
Oc1sc(C=Nc2ccc(F)cc2)c2ccccc12	10µM	i	2.82µM	3.16µM	?	?
COc1ccc(S(=O)(=O)Nc2cccc(-c3ccc(N4CCC(C)CC4)nn3)c2)cc1OC	nt	nt	nt	nt	0.426µM	nt
Nc1nc2c(C(=O)N3CCOCC3)nnn2c2ccccc12	nt	?	3.2µM	3.2µM	12µM	?
CCOC(=O)c1[nH]c(C)c(CN(C(C)=O)c2ccc(OCC)cc2)c1C	nt	i	i	i	i	i
COc1ccc(NC(=O)CCc2c(C)nn(-c3ccc(N4CCOCC4)nn3)c2C)cc1Cl	nt	nt	nt	nt	21µM	nt
CC(C)(C)NC(=O)NCCc1ccccc1	nt	?	3.98µM	1.41µM	21.3µM	?
CCOC(=O)C(=CNc1cc(C)ccn1)C(=O)OCC	i	i	i	i	i	i
O=C(Nc1ccc2nc(N3CCOCC3)sc2c1)c1ccccc1	nt	i	i	i	?	i
O=C(c1cc(-c2ccc(Br)cc2)on1)N1CCCCCC1	nt	16µM	0.63µM	0.71µM	1.3µM	?
COc1ccc(/C=C/C(=O)c2ccc3c(c2)OCO3)c(OC)c1	16µM	5.8µM	2.8µM	3.2µM	2.1µM	?
Cn1cnc(S(=O)(=O)N2CCC(C(=O)Nc3ccc(OC(F)(F)F)cc3)CC2)c1	nt	nt	nt	nt	i	nt
Fc1ccc(CSc2ccc(-c3ccc4c(c3)OCO4)nn2)cc1	i	i	i	i	?	?
CCOC(=O)c1cnc2c(cnn2CC)c1NN=C(C)C	i	nt	i	i	nt	nt
CCc1ccccc1NC(=O)c1ccc(-c2csc(C)n2)cc1	nt	?	?	3.55µM	?	?
NC(=O)[C@@H]1CCCN1C(=O)c1ccc2oc(CCc3ccccc3)nc2c1	nt	?	?	?	i	?
Cc1ccc(S(=O)(=O)Nc2cc3c(C(=O)Nc4ccccc4)c(C)oc3c3ccccc23)cc1	i	i	i	i	i	i
CCOc1cc(/C=N/NC(=O)c2nn(C)cc2Br)ccc1OCc1ccccc1	i	i	i	i	?	18.4µM
SMILES	SMN2 splice enh	ELG1 genotox	Rab9 prom act	NPC1 promoter act	FLuc modulator	ELG1 repair inh
O=C(Nc1ccc(CN2CCOCC2)cc1)c1ccc(-c2cccc(Cl)c2)o1	i	i	nt	i	17µM	?
CC(C)(C)C1CCC(OC(=O)c2ccncc2)CC1 (centres undefined)	i	i	i	i	?	i
O=C(Nc1ccc(N2CCN(C(=O)c3ccco3)CC2)c(Cl)c1)c1cc2ccccc2o1	i	i	i	i	?	5.17µM
N#C/C(=C/c1ccc(N2CCCCC2)o1)C(=O)Nc1ccc2ccccc2c1	i	i	i	i	3.4µM	i
CCOC(=O)c1ccccc1NC(=O)C1CCCO1 (centres undefined)	nt	i	i	i	i	i
Cc1ccc(-c2csc(NC(=O)C3=COCCO3)n2)cc1	14µM	?	2.8µM	?	15µM	?
Cc1cnc(NC(=O)Cc2ccccc2Cl)s1	nt	i	i	i	i	i
CC(=O)Oc1ccc(C(=O)Nc2cccc(-c3nnc(-c4ccco4)o3)c2)cc1	nt	i	i	i	i	?
CC(C)n1c(CN(C)c2ccccc2)nc2ccccc21	nt	i	i	i	i	i
Clc1cccc(Cl)c1C(Nc1nncs1)Nc1nncs1	i[9.22 µM]	nt	nt	nt	nt	nt
COc1cccc(/C=C2\Oc3cc(OCC(=O)N4CCCC4)ccc3C2=O)c1OC	nt	i	i	i	9.5µM	i
Brc1ccc(C2NCCS2)cc1 (centres undefined)	i	i	i	i	i	i
CCOc1ccc2nc(NC(=O)c3cnccn3)sc2c1	nt	?	0.251µM	0.794µM	1.51µM	?
COc1ccc(C(=O)Nc2nc(-c3cccs3)cs2)cc1	i	nt	nt	nt	6.75µM	nt
Cc1ccc(OCC(=O)N/N=C/c2cccn2C)cc1C	nt	i	i	i	?	i
O=C(Cc1cn2ccsc2n1)OCc1ccccc1	i	?	i	i	i	?
O=C(O)c1sccc1SCc1ccc(Cl)c(Cl)c1	i	i	i	i	i	i
COc1ccccc1C(=O)NCCn1cc(SCC(=O)Nc2cc(C)on2)c2ccccc21	i	i	i	i	?	23µM
COc1ccc2c(=O)c(Oc3ccc(C(=O)O)cc3)c(C(F)(F)F)oc2c1	2.5µM	?	?	?	?	?
Cc1c(C(=O)Nc2ccc(C(=O)O)cc2)nnn1-c1ccccc1	nt	nt	nt	nt	0.27µM	nt
COc1ccc(/C=C/C(=O)NC(=S)N2CCN(c3ccccc3OC)CC2)cc1	nt	i	?	4µM	?	?
CCN(CC)S(=O)(=O)c1cc(NC(=O)C(=O)c2c(-c3ccccc3)cc3ccccn23)ccc1C	i	i	i	i	i	16µM
COc1ccc(N(Cc2ccccc2)C(=O)CSc2nnc(Cn3nnc4ccccc43)o2)cc1	i	i	i	i	i	18µM
COc1cc(OC)cc(-c2nnc(SCC(=O)Nc3cccc(C(=O)O)c3)s2)c1	i	i	i	i	15.1µM	i
COc1cccc(C(=O)NC2CCCc3c2cnn3-c2ccc(C)c(C)c2)c1OC (centres undefined)	nt	i	i	i	i	i
Cc1cccc(-n2c(SCC(=O)N3CC(=O)Nc4ccccc43)nc3ccccc3c2=O)c1C	i	i	i	i	i	21µM
O=[N+]([O-])c1ccc(COc2ccccc2/C=N/O)cc1	16µM	i	?	?	?	?
Nc1cccc(/C=C/c2ccncc2)c1	nt	i	i	?	17µM	?
c1ccc(OCCN2CCN(C(c3ccccc3)c3ccccc3)CC2)cc1	nt	i	i	i	i	?
